Values joined by “and” are separate entries in the source; they are usually repeats but may differ in a detail not shown here. Identical values can stand only once. Out of some 5,500 compounds screened, about 2,000 (36%) were called active. Not shown: some 18% with an inconclusive outcome. Rule as the data show it: active = normalized growth mostly below about 0.91 (no sharp cut-off); inconclusive = no clear call, values can overlap the other calls; inactive = mostly above about 0.92. The list shows a part of the results.
Test: chemical genetic growth profiling, strain panel (AID 1159580);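 also: tested at 20 µM; growth read once vehicle control cultures reached saturation at 30 °C; 1 = growth at the plate median or of vehicle wells; lower values mean less growth of the strain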
Conditions: S. cerevisiae deletion strains, growth OD

Measured: normalized growth

COc1cc(-c2coc3cc(OC)c(OC)c(OC)c3c2=O)cc(OC)c1OC
inactive: locus YAL013W, strain DEP1, active compounds read low 0.994 | locus YAL021C, strain ccr4, active compounds read low 1 | locus YAL026C, strain drs2, active compounds read low 1.01 | locus YAL030W, strain snc1, active compounds read low 1.01 | locus YBL061C, strain skt5, active compounds read low 0.996 | locus YBR009C, strain hhf1, active compounds read low 0.993 | locus YBR021W, strain FUR4, active compounds read low 1.02 | locus YBR023C, strain chs3, active compounds read low 0.991 | locus YBR171W, strain sec66, active compounds read low 0.99 | locus YBR229C, strain ROT2, active compounds read low 1 | locus YBR231C, strain swc5, active compounds read low 0.969 | locus YBR279W, strain paf1, active compounds read low 1.01 | locus YCL011C, strain gbp2, active compounds read low 1 | locus YCL016C, strain dcc1, active compounds read low 0.987 | locus YCL029C, strain bik1, active compounds read low 0.973 | locus YCL061C, strain MRC1, active compounds read low 1.01 | locus YCL069W, strain vba3, active compounds read low 1.01 | locus YCR088W, strain abp1, active compounds read low 1.01 | locus YDL005C, strain med2, active compounds read low 0.996 | locus YDL035C, strain GPR1, active compounds read low 1.03 | locus YDL040C, strain nat1, active compounds read low 0.995 | locus YDL074C, strain BRE1, active compounds read low 1.02 | locus YDL101C, strain DUN1, active compounds read low 0.981 | locus YDL185W, strain tfp1, active compounds read low 0.968 | locus YDL192W, strain arf1, active compounds read low 1.03 | locus YDR001C, strain nth1, active compounds read low 0.999 | locus YDR069C, strain doa4, active compounds read low 1.01 | locus YDR101C, strain arx1, active compounds read low 1.06 | locus YDR137W, strain rgp1, active compounds read low 1.01 | locus YDR159W, strain sac3, active compounds read low 0.947 | locus YDR162C, strain NBP2, active compounds read low 1.03 | locus YDR195W, strain ref2 0.963 | locus YDR297W, strain sur2, active compounds read low 1.01 | locus YDR318W, strain mcm21, active compounds read low 0.993 | locus YDR334W, strain swr1, active compounds read low 0.994 | locus YDR335W, strain msn5, active compounds read low 1 | locus YDR388W, active compounds read low 0.985 | locus YDR392W, strain spt3, active compounds read low 0.888 | locus YDR502C, strain sam2, active compounds read low 0.985 | locus YEL003W, strain gim4, active compounds read low 0.992 | locus YEL037C, strain rad23, active compounds read low 1 | locus YEL061C, strain CIN8 (second series), active compounds read low 1 | locus YEL061C, strain CIN8, active compounds read low 0.994 | locus YER015W, strain faa2, active compounds read low 1 | locus YER016W, strain bim1, active compounds read low 0.999 | locus YER110C, active compounds read low 0.968 | locus YER111C, strain swi4, active compounds read low 0.989 | locus YER155C, strain BEM2 (second series), active compounds read low 0.968 | locus YER155C, strain BEM2, active compounds read low 0.984 | locus YER167W, strain BCK2, active compounds read low 1 | locus YFR010W, strain ubp6, active compounds read low 0.996 | locus YGL078C, strain dbp3, active compounds read low 0.975 | locus YGL086W, strain mad1, active compounds read low 1.01 | locus YGL167C, strain pmr1, active compounds read low 1 | locus YGL173C, strain kem1, active compounds read low 1 | locus YGL227W, strain vid30, active compounds read low 0.99 | locus YGL240W, strain doc1, active compounds read low 0.987 | locus YGL248W, strain PDE1, active compounds read low 0.965 | locus YGL253W, strain hxk2, active compounds read low 0.996 | locus YGR135W, strain pre9, active compounds read low 0.952 | locus YGR252W, strain gcn5, active compounds read low 1.01 | locus YHR013C, strain ard1, active compounds read low 0.996 | locus YHR027C, strain rpn1, active compounds read low 0.997 | locus YHR030C, strain SLT2, active compounds read low 0.997 and 1.06 | locus YHR079C, strain IRE1 (second series), active compounds read low 0.992 | locus YHR079C, strain IRE1, active compounds read low 1.02 | locus YHR094C, strain hxt1, active compounds read low 1 | locus YHR129C, strain ARP1, active compounds read low 0.996 | locus YHR142W, strain chs7, active compounds read low 0.994 | locus YHR200W, strain rpn10, active compounds read low 1.01 | locus YIL066C, strain RNR3, active compounds read low 1 | locus YIL073C, strain SPO22, active compounds read low 0.921 | locus YIL125W, strain kgd1, active compounds read low 1.01 | locus YIR030C, strain dcg1, active compounds read low 0.989 | locus YJL092W, strain hpr5, active compounds read low 1.01 | locus YJL095W, strain BCK1 (second series), active compounds read low 1 | locus YJL095W, strain BCK1, active compounds read low 0.986 and 1.07 | locus YJL115W, strain asf1, active compounds read low 1 | locus YJL129C, strain trk1, active compounds read low 0.988 | locus YJL134W, strain LCB3, active compounds read low 1 | locus YJL154C, strain vps35, active compounds read low 0.99 | locus YJL164C, strain tpk1, active compounds read low 1 | locus YJL166W, strain qcr8, active compounds read low 0.999 | locus YJL168C, strain set2, active compounds read low 0.993 | locus YJL187C, strain SWE1 (second series), active compounds read low 0.968 | locus YJR043C, strain POL32, active compounds read low 1.04

Reference: PubChem BioAssay AID1159580 (chemical genetic matrix, 2015)
